Assay outcomes: PubChem BioAssay, several laboratories
Mdm2 MdmX PPI – inhibitors of human Mdm2/MdmX interaction; SaOS-2 split-luciferase Mdm2/MdmX complementation, luminescence; O15151+Q00987; inhibition, % at 8 µM; 330,000 compounds, 3% hits; AID 485346;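 active = inhibition of at least 50% at 8 µM in the primary screen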
Target sequence (O15151 whole entry, looked up): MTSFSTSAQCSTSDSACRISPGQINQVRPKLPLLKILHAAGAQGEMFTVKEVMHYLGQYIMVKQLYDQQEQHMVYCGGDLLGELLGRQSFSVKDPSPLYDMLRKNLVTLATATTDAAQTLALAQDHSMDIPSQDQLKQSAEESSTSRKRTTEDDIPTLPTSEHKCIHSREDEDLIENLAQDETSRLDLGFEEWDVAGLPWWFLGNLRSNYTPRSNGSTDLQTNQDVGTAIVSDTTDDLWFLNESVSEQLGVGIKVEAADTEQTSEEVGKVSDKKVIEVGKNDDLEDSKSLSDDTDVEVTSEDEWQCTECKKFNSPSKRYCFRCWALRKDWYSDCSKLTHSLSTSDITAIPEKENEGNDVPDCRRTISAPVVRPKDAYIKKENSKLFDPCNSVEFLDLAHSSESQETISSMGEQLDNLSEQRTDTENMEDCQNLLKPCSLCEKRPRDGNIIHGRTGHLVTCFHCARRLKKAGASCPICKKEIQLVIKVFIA
Target sequence (Q00987 whole entry, looked up): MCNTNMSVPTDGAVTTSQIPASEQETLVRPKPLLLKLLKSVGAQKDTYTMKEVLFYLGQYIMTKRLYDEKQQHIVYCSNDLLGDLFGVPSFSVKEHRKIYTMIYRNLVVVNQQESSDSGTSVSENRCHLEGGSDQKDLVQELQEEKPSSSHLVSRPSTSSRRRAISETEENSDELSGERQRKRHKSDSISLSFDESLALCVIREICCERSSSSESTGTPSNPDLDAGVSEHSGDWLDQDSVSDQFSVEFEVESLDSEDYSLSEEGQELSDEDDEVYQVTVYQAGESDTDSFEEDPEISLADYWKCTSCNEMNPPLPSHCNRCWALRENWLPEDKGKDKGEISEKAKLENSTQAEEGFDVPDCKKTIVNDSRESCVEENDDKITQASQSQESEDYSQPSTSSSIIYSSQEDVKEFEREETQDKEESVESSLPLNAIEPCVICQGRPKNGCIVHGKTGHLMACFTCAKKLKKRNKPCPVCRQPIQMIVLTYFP
GRIN3A LBD mod – modulators (binders) of human NR3A ligand-binding domain; AID 1259313; NR3A LBD differential scanning fluorimetry, Tm shift; 0% = protein alone, 100% = glycine-bound protein; 340,000 compounds, 2.5% hits; Tm shift relative to glycine control, % at 25 µM;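 active = melting temperature shift of at least 10% of the positive control shift, at one fixed dose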
Beta cell apopt – blocks beta cell apoptosis. INS-1E cytokine-induced death, ATP luminescence, 48 h; percent of positive-control rescue, neutral wells zero. protection from apoptosis, % (concentration not given with the values). 300,000 compounds, 0.8% hits. AID 435005;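 active = Every replicate reaches about 75%, or at least half do and their mean reaches it too, limit read from the data; inconclusive = At least half of replicates reach the limit but their mean does not; inactive = Under half of replicates reach the limit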;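 also: higher means more ATP so stronger rescue from cytokine killing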
SKKanGAS inh – blocks kanamycin growth of S. pyogenes SKKanGAS strain; inhibition, % at 7.5 µM; 300,000 compounds, 1.3% hits; AID 1662; BacTiter-Glo, 6 h;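 active = mean replicate score, as percent of positive control median, at least 50; inconclusive = mean below 50 but one replicate at or above 50; inactive = mean and every replicate below 50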;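 also: strain carries kanamycin resistance gene driven by streptokinase promoter and grows in 40 µg/ml kanamycin; loss of luminescence reflects streptokinase promoter inhibition or plain growth inhibition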
MPTP inh – permeability transition pore inhibition. isolated mouse mitochondria, Ca2+ swelling absorbance, 30 min. inhibition, % at 10 µM. 360,000 compounds, 1.4% hits;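 active = inhibition of 50% or more, scaled per plate between neutral and stimulator controls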
CSC inhib – blocks cancer stem cells; cancer stem cell-like cells viability, luminescence; inhibition, % at 7.5 µM; 300,000 compounds, 1.1% hits; in the data active = inhibition above about 75%; inconclusive = no clear call, values can overlap the other calls; tested in HMLE shEcad cells
Mdm2 MdmX conf – confirmation of human Mdm2/MdmX interaction inhibitors | 10,000 compounds, 55% hits | inhibition, % at 8 µM | shares compounds with Mdm2 MdmX PPI | Mdm2-MdmX binding, luminescent assay; in the data active = inhibition above about 40%
Full FLuc ctr – full-length luciferase inhibition in Mdm2/MdmX counter-screen | shares compounds with Mdm2 MdmX PPI | SaOS-2 full-length luciferase counterscreen, luminescence | inhibition, % at 8 µM | 6,200 compounds, 77% hits | AID 504607;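 active = mean inhibition at 8 µM reaching about 37%, which flags the compound as non-specific, limit read from the data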;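 also: p53-null SaOS-2 cells with luciferase driven by a doxycycline-inducible promoter; compound on cells about two nights before reading with doxycycline added after day one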
Numbers stand for hits; - = inactive; ? = inconclusive; . = no result shown. Rows were chosen to be rich in hits. Some 6.9% of all compounds tested hit in one or more screens of this group.

SMILES | Mdm2 MdmX PPI | GRIN3A LBD mod | Beta cell apopt | SKKanGAS inh | MPTP inh | CSC inhib | Mdm2 MdmX conf | Full FLuc ctr
CC(C)(C)c1ccc(CN2N=Nc3ccccc3S2(=O)=O)cc1 | 67 | - | - | - | - | - | 47 | 59
CCCN(CC1CC1)C(=S)NC(=O)c1cc(Br)ccc1Cl | - | - | . | . | - | . | . | .
CC(C)c1nc2sc3c(=O)[nH]cnc3c2c2c1CCC2 | - | - | - | - | - | - | . | .
CCOC(=O)c1c(-c2ccc(F)cc2)csc1NC(=O)c1c(-c2ccccc2)noc1C | 85 | - | - | - | - | - | 50 | 48
CCOC(=O)c1ccc(NC(=O)CSc2nc(N3CCOCC3)nc(N3CCOCC3)n2)cc1 | 74.1 | - | - | - | - | - | - | .
O=C(CSc1nc2c(oc3ccccc32)c(=O)n1CC1CCCO1)NCc1ccccc1 (stereo not given) | 65.9 | - | - | - | - | - | - | .
CCN1CCN(CCNC(=O)c2ccc(/C=C3\Sc4ccccc4N(Cc4ccccc4F)C3=O)cc2)CC1 | 92 | - | - | - | - | - | 52 | 46
O=C(C[C@H]1C[C@H](C(=O)N2CCOCC2)[C@@]2(CCC3CCCC3)c3[nH]c4ccc(Cl)cc4c3CCN2C1=O)NCC12CC3CC(CC(C3)C1)C2 | 84.0 | - | . | . | - | . | 69.5 | -
COc1ccc(-c2csc(-c3cccnc3)n2)cc1C | - | - | - | - | - | - | . | .
Cc1cccc(CN2C(=O)/C(=C\c3ccc(C(=O)NCCCN4CCN(C)CC4)cc3)Oc3ccccc32)c1 | 100 | . | - | - | - | 105 | 56 | 36
COc1cccc(N(C(=O)Cn2nnc(-c3ccc(Cl)cc3)n2)C(C(=O)NCC2CCCO2)c2ccc(C)cc2)c1 (stereo not given) | 56 | - | - | - | - | - | - | .
COc1ccc(-c2nnc(-c3ccc(F)cc3)o2)cc1 | - | - | - | - | - | - | . | .
CN1CCN(CCC=C2c3ccccc3Sc3ccc(S(=O)(=O)N(C)C)cc32)CC1 | 50 | - | - | . | - | - | - | .
Cc1ccc(-n2cc(CN3CCC(CO)(Cc4cccc(C(F)(F)F)c4)CC3)cn2)cc1 | 83.6 | - | - | - | - | - | 48.1 | 69.2
CC[C@]1(C(=O)OC)[C@H]2C(=O)N(Cc3ccccc3)C(=O)[C@H]2[C@H]2CN=C(SCc3ccc(C)cc3)N21 | 92.7 | - | . | . | - | . | 87.7 | 48.7
COc1cc(N=Nc2ccccc2C(=O)O)ccc1O | - | - | - | - | - | - | . | .
Cc1cnc(C(=O)OCc2csc(CC(=O)Nc3ccccc3C)n2)cn1 | - | - | - | - | - | - | . | .
COc1ccc(-c2oc3c(OC)c(OC)c(OC)c(O)c3c(=O)c2OC)cc1OC | 79 | - | - | - | - | - | 87 | 47
Cc1[nH]c2ccccc2c1C(=O)CSC(=S)N1CCN(C)CC1 | - | - | - | - | - | - | . | .
COc1ccc(-c2[nH]ncc2CN(CCO)CC23CC4CC(CC(C4)C2)C3)c(OC)c1 | - | - | - | - | - | - | . | .
COc1ccc(-c2noc(CSc3nc4sc(C)c(C)c4c(=O)n3-c3ccccc3)n2)cc1OC | 50.0 | - | - | - | - | - | - | .
Cc1ccccc1C(=O)O/N=C(\N)Cc1cccs1 | 100.3 | - | . | - | - | - | 91.6 | 114.5
CC(C)(C)c1ccc(C(=O)O/N=C(\N)c2ccccc2)cc1 | 97 | - | - | - | - | - | 88 | -
O=C(Nc1ccccc1Oc1ccccc1)[C@@H]1O[C@H](CO)[C@H](O)[C@H](O)[C@H]1O | . | . | . | . | - | . | . | .
CC(=O)Nc1ccc(NC(=O)COC(=O)c2c(-c3ccccc3)noc2C)cc1 | - | - | - | . | - | . | . | .
